MCF10A rerep: induces DNA re-replication in MCF 10a normal breast cells | MCF 10A DNA re-replication, Hoechst nuclear intensity, 48 h | Potency, µM (titrated, usually from 46.1 µM), for inactives: at the top dose activity, positive = re-replication, most hits filed as activators | hit rate 2.9% among 350,000; also: % of control where 0% means no effect; nearly all actives have a fitted effect of over 50% in size
HT1080 IDH1KD tx: HT-1080 IDH1 knockdown cell toxicity (counter line); HT-1080 IDH1 knockdown viability, ATP luminescence, 48 h; Potency, µM (titrated, usually from 46.1 µM), inactives show top-dose activity, negative = toxicity, actives largely listed as cytotoxic; hit rate 2% among 360,000; AID 686971;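 also: 0% = DMSO wells and -100% = cell-free medium wells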
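Using the IDH1-knockdown HT-1080 line run in the same batch and compound series as the NT line, viability after 48 h at 37 °C was determined by CellTiter-Glo luminescence and expressed as % activity.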
HT1080-NT tox: kills 2HG-producing HT-1080-NT fibrosarcoma cells | Potency, µM (doses to about 46.1 µM), inactives show at the top dose activity, negative = less viability, most hits filed as cytotoxic | hit rate 1.6% among 360,000 | AID 686970 | HT-1080-NT fibrosarcoma viability, CellTiter-Glo ATP luminescence, 48 h;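 also: NT is the 2HG producing partner of a matched IDH1 knockdown line; 0% = DMSO-treated cells and -100% = media-only wells without cells; nearly all actives have a fitted effect of over 55% in size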
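HT-1080-NT fibrosarcoma cells (2HG-overproducing), 750 cells/well in RPMI with 5% FBS, dosed after 2 h and incubated 48 h at 37C. CellTiter-Glo luminescence normalized to DMSO and no-cell wells; concentration-response curves fitted and classed.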
SW480 rereplic: DNA re-replication induction in SW480 cells; SW480 DNA re-replication, Hoechst DNA content imaging, 48 h; Potency, µM (top dose mostly 46.1 µM), for the others: at the highest dose re-replication activation, usual class: activators; hit rate 1.8% among 340,000; AID 624297; also: % of control where 0% means no effect; nearly all actives have a fitted effect of over 55% in size
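250 cells/well; 23 nL cpd via pin tool; 48 hr, 37 C, 5% CO2; Hoechst 40 min; imager read of total nuclear intensity, ex 405/em 500-530 nm.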
KB-V1 MDR tox: kills drug-selected multidrug resistant KB-V1 cells; KB-V1 MDR cells viability, CellTiter-Glo, 72 h; Potency, µM (highest dose often 46.1 µM), hits mostly cytotoxic; hit rate 3.4% among 400,000; also: % is scaled to controls: 0 for no effect and ±100 for the full control effect; nearly all actives have a fitted effect of over 60% in size
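Cytotoxicity via CellTiter-Glo luminescence after 72 h compound exposure at 37 degrees C. Cells: drug-selected KB-V1 line, DMEM phenol-red free plus 10% FBS. Compounds tested at multiple concentrations; normalized data fitted to concentration-effect curves.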
KB-3-1 tox: KB-3-1 parental cell cytotoxicity; KB-3-1 viability, CellTiter-Glo ATP luminescence, 72 h; Potency, µM (highest dose often 46.1 µM), actives largely listed as cytotoxic; hit rate 1.4% among 400,000; also: % is scaled to controls: 0 for no effect and ±100 for the full control effect; nearly all actives have a fitted effect of over 60% in size
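Using CellTiter-Glo luminescence, growth of non-resistant KB-3-1 adenocarcinoma cells is assessed 72 h after pin-tool compound addition at 37 °C. Normalized responses across the concentration series yield fitted curves.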
Active calls of the source: *; i = inactive; ? = inconclusive; / = no result shown. Compounds with a hit are over-represented: about 8% of the library has one in this group of screens. Calls follow the shape of the dose curve; as a rule, active = well fitted curve in the direction sought with a large enough effect; inconclusive = small, poorly fitted or top-dose-only effect, or another doubt; inactive = no such curve, though single readings can be large; an effect the other way counts as inactive or inconclusive. Potency is read from the fitted curve at half-maximal effect.

SMILES	MCF10A rerep	HT1080 IDH1KD tx	HT1080-NT tox	SW480 rereplic	KB-V1 MDR tox	KB-3-1 tox
Cc1nnsc1C(=O)NC1CCCc2c1cnn2-c1ccc(F)cc1F (stereo not given)	18%	-15%	7.3µM*	0%	?	i
O=[N+]([O-])c1c(NCCCO)cc(N2CCCCCC2)c2nonc12	0%	-2%	-12%	-6%	i	i
Cc1ccc(C)c(N(CC(=O)N/N=C/c2ccc(-c3ccc([N+](=O)[O-])cc3)o2)S(=O)(=O)c2ccccc2)c1	14%	-4%	-3%	-2%	i	i
Cc1oc(-c2cc3c(cc2Cl)OCO3)nc1CN1CCCC1c1ccc(F)cc1 (stereo not given)	?	-5%	-24%	6%	?	?
CCCN1CNc2c(c(=O)[nH]c(=S)n2CCc2ccccc2C)C1	/	22%	12%	/	/	/
Cc1noc(C)c1COc1ccccc1C(=O)NCc1ccccc1Cl	5%	3%	9%	-24%	i	i
CCN(CC)CCNC(=O)c1cn(-c2ccccc2)nc1-c1cccs1	-12%	-17%	-22%	3%	i	i
COCCn1c(SCC(=O)NNC(=O)c2ccccc2)nc2ccccc21	2%	12%	15%	1%	i	i
COc1ccc(-c2ccc(SCC(=O)c3cccs3)nn2)cc1	-1%	-20%	-10%	-8%	16µM*	?
Cn1c(SCc2ccc(Br)cc2)nc2c(c1=O)SCC2	15%	-7%	-1%	-9%	21µM*	21µM*
Cc1ccnc(Nc2nc(-c3sc(C)nc3C)cs2)c1	23µM*	?	?	?	?	?
CC(=O)c1ccc(N2CCN(c3ncnc4onc(C)c34)CC2)cc1	/	/	/	/	?	21µM*
N#CC1=C(N)NC(=S)C(C(N)=O)C1c1ccc(Cl)cc1Cl (stereo not given)	15µM*	?	?	16µM*	?	i
CC(=C/c1ccccc1)/C=N/n1cnnc1	-2%	1%	-1%	-17%	i	i
CN(C)CCCNC(=O)/C=C/c1ccc2c(c1)OCO2	13%	2%	7%	-3%	i	i
COc1ccc(OC)c(CN2CCC(C(=O)N3CCOCC3)CC2)c1	?	-2%	-5%	0.52µM*	i	i
CC(=O)Nc1ccc(S(=O)(=O)NCCSCc2c(Cl)cccc2Cl)cc1	23µM*	?	-16%	6%	5.8µM*	9.2µM*
Cc1ccc(-c2csc(NC(=O)c3ccc(-c4ccccc4)cc3)n2)o1	?	-22%	0%	12%	15µM*	?
Cc1cccc(NNC(=O)C(=O)NNc2cccc(C)c2)c1	6.5µM*	5.2µM*	?	-7%	i	?
Cc1ccc(NC(=O)CSc2nc3ccccc3c(=O)n2CCCC(=O)NCCCN2CCOCC2)cc1C	11%	?	16µM*	-5%	i	i
O=C(c1[nH]c(C(F)(F)F)nc1-c1ccccc1)N1CCc2c([nH]c3ccccc23)C1	/	4.6µM*	?	/	i	5.8µM*
N#Cc1ccc(NC(=O)Cn2cnc([N+](=O)[O-])c2)cc1	-4%	11%	2%	5%	?	i
Fc1ccc(CCNc2ncnc3[nH]ncc23)cc1	2%	-10%	1%	-4%	4.1µM*	12µM*
C[C@@H](O)CNC(=O)c1[nH]cnc1C(=O)Nc1ccc(CNC(=O)OC(C)(C)C)cc1	/	-7%	-7%	/	i	i
CCCNC(=O)c1nnsc1S(=O)c1ccc(Cl)cc1 (stereo not given)	3.3µM*	16µM*	18µM*	23µM*	i	?
SMILES	MCF10A rerep	HT1080 IDH1KD tx	HT1080-NT tox	SW480 rereplic	KB-V1 MDR tox	KB-3-1 tox
CCN(CC)CCCN(C(=O)c1ccc(F)cc1)c1nc(-c2ccc(OC)cc2)cs1	7%	23µM*	?	4%	i	i
CC1(C)Cc2c(sc3nnn(CC(=O)Nc4ccccc4)c(=O)c23)CO1	2%	1%	0%	-16%	i	i
CCc1ccc2c(c1)N(C[C@H](C)CN(C)C)c1ccccc1S2	15%	/	/	?	/	/
COc1ccc(-c2cc(=O)n(-c3ccc([N+](=O)[O-])cc3)[nH]2)cc1	16µM*	?	?	0%	i	?
COc1ccccc1-c1noc(-c2ccc(NCC3CCCO3)c([N+](=O)[O-])c2)n1 (stereo not given)	/	/	/	/	i	i
Cc1ccc(OCCNCc2ccccc2)c(C)c1	12%	-6%	-13%	?	?	i
COc1ccc(C[C@H](N)C(=O)N[C@H]2[C@@H](O)[C@H](n3cnc4c(N(C)C)ncnc43)O[C@@H]2CO)cc1	?	11%	4%	?	i	0.41µM*
O=C(Nc1ccn(Cc2ccccc2)n1)c1cccc(Cn2cc([N+](=O)[O-])cn2)c1	8%	3%	-4%	-19%	i	?
C=Cc1ccc(CSc2nc(-c3ccccc3Cl)nc3c2Cc2c(CO)cnc(C)c2O3)cc1	/	/	/	/	i	i
O=C1CCC(O)CCN1CCSc1ccccc1 (stereo not given)	-1%	12%	19%	1%	i	i
O=C(Nc1nnc(SCCN2CCOCC2)s1)C1CC(=O)N(c2ccc(F)cc2)C1 (stereo not given)	9%	-5%	-10%	-3%	i	i
COC(=O)Cn1c(=O)c(C(=O)CCl)c(N)n(Cc2ccccc2)c1=O	5.2µM*	11%	8%	?	?	13µM*
COc1ccc(NC(=O)COc2ccc(N(C)S(=O)(=O)c3ccc(Cl)cc3)cc2)cc1OC	14%	-28%	-7%	1%	0.92µM*	21µM*
COc1ccccc1N1CCN(C(=O)c2cc(-c3cccs3)on2)CC1	12%	-5%	-3%	-7%	18µM*	i
O=C(Nc1cnc2ccccc2c1)c1cccnc1	1%	?	-22%	-7%	i	?
Cc1cccc(-c2nc(CN3CCCC(C(=O)NC4CCCCC4)C3)c(C)o2)c1 (stereo not given)	?	?	?	8%	21µM*	?
CCC(=O)OC1C(N(C)C)CC(C)O[C@H]1O[C@H]1[C@H](C)[C@@H](O[C@H]2CC(OC)[C@@H](O)C(C)O2)[C@H](C)C(=O)O[C@@H](CC)[C@](C)(O)[C@@H](O)[C@H](C)C(=O)[C@@H](C)C[C@]1(C)O (stereo not given in full)	4%	/	/	11%	/	/
